What all share (set-up): scale not given: direction of the effect not stated beside the values
Experiment [1] has as its target Protein translocase subunit SecA (Escherichia coli (strain K12)) (UniProt P10408). Briefly: Assay to Identify E. coli SecA ATPase Inhibitors. The class given is functional. The conditions noted are these: 30 µM.
The target of experiment [2] is T1, Ubiquitin-activating enzyme e1, putative (Leishmania donovani (strain BPK282A1)) (UniProt E9BSI1).
T1 sequence (whole entry): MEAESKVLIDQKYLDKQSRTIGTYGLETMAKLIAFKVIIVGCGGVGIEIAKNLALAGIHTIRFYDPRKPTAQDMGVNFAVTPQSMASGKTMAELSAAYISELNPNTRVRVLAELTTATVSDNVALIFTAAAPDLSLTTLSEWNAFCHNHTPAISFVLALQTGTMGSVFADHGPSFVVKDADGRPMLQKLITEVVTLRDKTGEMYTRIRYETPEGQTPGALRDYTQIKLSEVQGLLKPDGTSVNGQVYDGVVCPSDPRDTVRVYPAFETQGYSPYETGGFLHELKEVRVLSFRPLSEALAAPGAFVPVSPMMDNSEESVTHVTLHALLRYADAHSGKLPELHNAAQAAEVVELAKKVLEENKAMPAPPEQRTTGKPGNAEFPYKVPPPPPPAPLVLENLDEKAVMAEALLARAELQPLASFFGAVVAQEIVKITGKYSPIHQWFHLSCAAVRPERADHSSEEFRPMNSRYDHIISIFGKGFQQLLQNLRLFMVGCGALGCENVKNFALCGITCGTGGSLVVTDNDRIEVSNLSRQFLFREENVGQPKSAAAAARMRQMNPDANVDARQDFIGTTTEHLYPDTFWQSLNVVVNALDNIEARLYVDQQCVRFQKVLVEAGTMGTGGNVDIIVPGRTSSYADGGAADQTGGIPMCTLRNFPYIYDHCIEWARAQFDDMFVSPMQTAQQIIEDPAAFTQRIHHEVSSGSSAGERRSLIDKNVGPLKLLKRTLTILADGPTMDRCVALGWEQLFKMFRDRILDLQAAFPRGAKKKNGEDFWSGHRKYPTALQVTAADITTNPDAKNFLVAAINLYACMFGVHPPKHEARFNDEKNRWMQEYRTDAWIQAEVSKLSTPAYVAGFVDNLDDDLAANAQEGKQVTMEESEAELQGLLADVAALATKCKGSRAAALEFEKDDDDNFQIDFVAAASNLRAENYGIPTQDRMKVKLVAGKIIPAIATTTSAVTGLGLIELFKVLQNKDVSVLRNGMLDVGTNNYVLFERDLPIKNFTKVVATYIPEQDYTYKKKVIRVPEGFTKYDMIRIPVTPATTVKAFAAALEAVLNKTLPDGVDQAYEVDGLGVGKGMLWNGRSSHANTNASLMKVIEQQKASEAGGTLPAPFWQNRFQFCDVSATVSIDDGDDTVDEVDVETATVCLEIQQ
Description: Leishmania donovani Ubiquitin Activating Enzyme (LdE1). The class given is functional. The conditions noted are these: 30 µM.

Experiment [3] deals with AMP-activated protein kinase, AMPK (Homo sapiens) (UniProt P54646+O43741+P54619+Q9UGJ0+Q9Y478+Q13131+Q9UGI9). Description: AMP-dependent Kinase enzyme assay. An in vitro enzyme assay that detects ADP turnover that is directly proportional to AMPK activity. This uses naive AMPK that is activated during the assay with MK-8722. It counts as functional. Particulars: 30 µM.
The target of experiment [4] is Sialic acid-binding Ig-like lectin 9 (Homo sapiens) (UniProt Q9Y336). Description: Hs-Siglec9 ALPHAscreen SOP 20170721. Particulars: 10 µM. For orientation: Bead proximity is the source of the signal in Alpha formats.
The next experiment concerns Trypanosoma cruzi. Description: Trypanosoma cruzi phosphomannomutase and mannose-1-phosphate guanylyltransferase assay. The class given is functional. Particulars: 10 µM.
Experiment [5] deals with T2, Arginase-2, mitochondrial (Homo sapiens) (UniProt P78540).
T2 sequence (whole entry): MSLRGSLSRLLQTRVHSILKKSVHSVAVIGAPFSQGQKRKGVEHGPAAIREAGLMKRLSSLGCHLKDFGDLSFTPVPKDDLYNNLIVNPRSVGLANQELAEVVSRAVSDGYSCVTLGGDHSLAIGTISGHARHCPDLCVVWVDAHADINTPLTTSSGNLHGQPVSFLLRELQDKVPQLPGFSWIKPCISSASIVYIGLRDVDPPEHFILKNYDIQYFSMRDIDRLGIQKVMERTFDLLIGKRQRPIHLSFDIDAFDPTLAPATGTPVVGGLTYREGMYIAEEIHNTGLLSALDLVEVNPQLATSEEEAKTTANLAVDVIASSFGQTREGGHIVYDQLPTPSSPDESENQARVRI
Briefly: in vitro enzyme assay to detect the production of urea directly proportional to the activity of Arginase II. Further: in the data most compounds retested in dose-response had high values. It counts as functional. Particulars: 33.3 µM.

In experiment [6] the target is T3, Proteasome subunit beta (Trypanosoma cruzi) (UniProt O96673).
T3 sequence (whole entry): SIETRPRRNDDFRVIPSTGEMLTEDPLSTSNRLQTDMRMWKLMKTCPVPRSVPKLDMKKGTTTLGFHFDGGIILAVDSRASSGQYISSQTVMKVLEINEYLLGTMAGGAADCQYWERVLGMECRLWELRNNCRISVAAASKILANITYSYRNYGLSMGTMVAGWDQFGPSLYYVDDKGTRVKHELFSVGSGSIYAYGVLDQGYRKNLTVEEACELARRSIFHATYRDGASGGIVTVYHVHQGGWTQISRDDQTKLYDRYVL
Description: Trypanosoma cruzi proteasome chymotrypsin-like activity (TcProtChymo) assay. Further: in the data most compounds retested in dose-response had high values. It counts as functional. The conditions noted are these: 9.37 µM.

The species entered for the next experiment is Homo sapiens. Briefly: To identify inhibition of the IFN signalling (Jak-Stat) pathway via expression of an eGFP reporter gene under the control of an IFN-stimulated response element (ISRE) containing MxA promoter. The class given is functional. Particulars: 30 µM. Background: A reporter such as luciferase makes a cellular process visible.
Experiment [7] addresses T4, Tyrosyl-tRNA synthetase, putative (Trypanosoma cruzi (strain CL Brener)) (UniProt Q4DSP6).
T4 sequence (whole entry): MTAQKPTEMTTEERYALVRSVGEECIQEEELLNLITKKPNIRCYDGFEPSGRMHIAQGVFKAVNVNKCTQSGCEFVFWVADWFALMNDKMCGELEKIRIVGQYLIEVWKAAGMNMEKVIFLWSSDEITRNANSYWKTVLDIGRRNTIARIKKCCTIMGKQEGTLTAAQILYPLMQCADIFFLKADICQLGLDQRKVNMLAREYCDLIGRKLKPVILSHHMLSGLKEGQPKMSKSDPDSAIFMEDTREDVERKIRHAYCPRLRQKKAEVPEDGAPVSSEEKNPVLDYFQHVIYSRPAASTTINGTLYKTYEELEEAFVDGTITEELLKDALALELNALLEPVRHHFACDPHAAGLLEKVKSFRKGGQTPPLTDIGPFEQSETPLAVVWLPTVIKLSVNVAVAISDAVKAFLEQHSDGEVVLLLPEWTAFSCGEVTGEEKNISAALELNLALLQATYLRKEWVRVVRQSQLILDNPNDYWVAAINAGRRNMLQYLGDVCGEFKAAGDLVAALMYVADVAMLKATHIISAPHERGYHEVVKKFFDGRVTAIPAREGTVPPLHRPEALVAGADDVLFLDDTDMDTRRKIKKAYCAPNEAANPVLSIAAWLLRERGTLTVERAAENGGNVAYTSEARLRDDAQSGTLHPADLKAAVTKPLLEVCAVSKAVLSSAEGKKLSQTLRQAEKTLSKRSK
Description: Trypanosoma cruzi tyrosyl tRNA synthetase (TcYRS) _High Tyrosine SOP. Further: in the data most compounds retested in dose-response had high values. The class given is functional. Particulars: 30 µM.

For experiment [8], the target named is T4, Tyrosyl-tRNA synthetase, putative (Trypanosoma cruzi (strain CL Brener)). Briefly: Trypanosoma cruzi tyrosyl tRNA synthetase (TcYRS) SOP. It counts as functional. The conditions noted are these: 30 µM.
For experiment [9], the target named is Chromo domain-containing protein 1 (Saccharomyces cerevisiae (strain ATCC 204508 / S288c) (Baker's yeast)) (UniProt P32657). Description: ScCHD-1 Enzyme Inhibition Assay. Further: in the data most compounds retested in dose-response had high values. It counts as functional. The conditions noted are these: 30 µM.

The results in this text go back to ChEMBL document CHEMBL3988442, “University of Dundee, Small-Polar-MMV Screening Library” (2021).

For some assays here: Results with a measured potency or affinity are listed apart.

Protein translocase subunit SecA (Escherichia coli (strain K12)), sequence (P10408 whole entry): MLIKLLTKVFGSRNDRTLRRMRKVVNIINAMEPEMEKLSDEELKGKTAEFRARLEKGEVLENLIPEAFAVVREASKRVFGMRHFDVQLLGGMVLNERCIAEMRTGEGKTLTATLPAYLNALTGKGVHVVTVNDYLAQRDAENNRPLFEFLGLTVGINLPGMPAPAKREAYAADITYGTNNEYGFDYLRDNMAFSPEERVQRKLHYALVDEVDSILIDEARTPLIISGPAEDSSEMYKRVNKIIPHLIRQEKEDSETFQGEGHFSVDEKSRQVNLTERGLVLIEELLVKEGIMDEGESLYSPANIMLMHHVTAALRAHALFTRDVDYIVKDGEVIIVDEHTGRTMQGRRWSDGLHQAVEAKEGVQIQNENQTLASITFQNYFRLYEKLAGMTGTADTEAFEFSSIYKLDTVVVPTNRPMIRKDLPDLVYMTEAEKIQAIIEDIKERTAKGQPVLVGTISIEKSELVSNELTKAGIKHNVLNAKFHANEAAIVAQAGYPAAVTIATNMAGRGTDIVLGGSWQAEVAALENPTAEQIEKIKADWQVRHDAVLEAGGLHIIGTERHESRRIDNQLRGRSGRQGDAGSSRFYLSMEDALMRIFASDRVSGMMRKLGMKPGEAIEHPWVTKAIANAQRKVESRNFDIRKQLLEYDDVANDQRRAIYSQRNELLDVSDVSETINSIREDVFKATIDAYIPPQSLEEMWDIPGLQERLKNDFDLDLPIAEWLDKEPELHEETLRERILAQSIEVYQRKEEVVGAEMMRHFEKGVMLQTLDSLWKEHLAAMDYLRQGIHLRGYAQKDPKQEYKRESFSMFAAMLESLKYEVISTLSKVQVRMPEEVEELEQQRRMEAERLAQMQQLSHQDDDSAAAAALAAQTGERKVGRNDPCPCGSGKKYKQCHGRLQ
Sialic acid-binding Ig-like lectin 9 (Homo sapiens), sequence (Q9Y336 whole entry): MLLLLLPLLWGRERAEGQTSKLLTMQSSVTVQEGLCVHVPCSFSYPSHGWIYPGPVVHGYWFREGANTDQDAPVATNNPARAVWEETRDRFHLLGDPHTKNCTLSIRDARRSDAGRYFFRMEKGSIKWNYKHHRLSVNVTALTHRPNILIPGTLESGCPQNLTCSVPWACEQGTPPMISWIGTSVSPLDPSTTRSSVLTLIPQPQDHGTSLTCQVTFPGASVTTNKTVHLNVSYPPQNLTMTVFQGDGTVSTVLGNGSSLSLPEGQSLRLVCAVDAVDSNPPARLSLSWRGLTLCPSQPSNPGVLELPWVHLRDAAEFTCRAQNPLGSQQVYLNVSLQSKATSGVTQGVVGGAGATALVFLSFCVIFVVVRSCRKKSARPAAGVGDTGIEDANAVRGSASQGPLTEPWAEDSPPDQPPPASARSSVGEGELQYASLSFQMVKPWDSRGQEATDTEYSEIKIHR
Chromo domain-containing protein 1 (Saccharomyces cerevisiae (strain ATCC 204508 / S288c) (Baker's yeast)), sequence (P32657 whole entry, the tested form may be a part): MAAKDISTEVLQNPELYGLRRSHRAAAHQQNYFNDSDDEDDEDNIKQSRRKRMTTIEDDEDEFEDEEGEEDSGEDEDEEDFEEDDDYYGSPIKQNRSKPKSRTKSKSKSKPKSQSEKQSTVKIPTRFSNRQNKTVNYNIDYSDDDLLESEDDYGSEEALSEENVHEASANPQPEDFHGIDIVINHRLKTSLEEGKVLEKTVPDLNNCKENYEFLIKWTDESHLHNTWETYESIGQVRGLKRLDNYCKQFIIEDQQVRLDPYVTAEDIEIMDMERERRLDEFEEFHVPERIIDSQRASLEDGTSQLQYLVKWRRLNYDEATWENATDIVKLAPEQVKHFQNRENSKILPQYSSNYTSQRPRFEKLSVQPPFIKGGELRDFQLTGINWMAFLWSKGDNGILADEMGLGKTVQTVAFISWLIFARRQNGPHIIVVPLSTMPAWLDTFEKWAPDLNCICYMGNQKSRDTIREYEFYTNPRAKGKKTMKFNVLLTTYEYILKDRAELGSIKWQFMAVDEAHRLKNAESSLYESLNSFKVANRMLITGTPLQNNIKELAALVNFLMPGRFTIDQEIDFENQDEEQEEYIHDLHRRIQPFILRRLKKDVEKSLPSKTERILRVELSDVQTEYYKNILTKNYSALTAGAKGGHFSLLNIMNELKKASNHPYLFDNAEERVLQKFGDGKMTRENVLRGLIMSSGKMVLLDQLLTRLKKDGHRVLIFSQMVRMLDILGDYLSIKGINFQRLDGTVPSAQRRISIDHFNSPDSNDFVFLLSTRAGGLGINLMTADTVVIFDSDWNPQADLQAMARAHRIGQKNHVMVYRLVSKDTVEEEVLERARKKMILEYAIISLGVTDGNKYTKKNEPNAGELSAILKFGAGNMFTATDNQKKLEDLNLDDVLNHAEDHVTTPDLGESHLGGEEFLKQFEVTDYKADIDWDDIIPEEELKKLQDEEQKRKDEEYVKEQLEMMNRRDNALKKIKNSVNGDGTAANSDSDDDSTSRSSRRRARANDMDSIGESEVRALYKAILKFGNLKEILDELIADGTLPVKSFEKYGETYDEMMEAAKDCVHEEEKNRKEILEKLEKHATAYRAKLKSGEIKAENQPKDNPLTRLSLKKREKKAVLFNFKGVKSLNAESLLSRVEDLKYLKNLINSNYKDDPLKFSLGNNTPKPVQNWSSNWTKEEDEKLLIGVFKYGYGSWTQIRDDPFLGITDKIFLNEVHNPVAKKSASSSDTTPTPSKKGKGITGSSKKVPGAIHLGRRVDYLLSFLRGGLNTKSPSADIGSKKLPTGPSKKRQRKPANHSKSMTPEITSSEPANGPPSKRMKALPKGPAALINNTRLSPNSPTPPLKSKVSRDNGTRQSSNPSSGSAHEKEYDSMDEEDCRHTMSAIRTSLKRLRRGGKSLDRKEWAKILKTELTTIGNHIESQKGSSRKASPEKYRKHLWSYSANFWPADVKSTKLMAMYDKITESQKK

For `Cc1n[nH]c(C)c1NC(=O)CN1CCn2c(nnc2C(C)C)C1`, the Percent Effect was -0.613% in [1]; 2.6% in experiment [2]; 7.19% in experiment [3]; 2.99% in experiment [4]; 2.06% with Trypanosoma cruzi; 2.74% in [5]. For the same molecule, the Percent Effect was 5.42% in [6]; -7.56% in the experiment filed under Homo sapiens; 0% in [7]; 0% in [8]; -16.6% in experiment [9].
Take `COCC1CN(C(=O)COc2ccccc2)Cc2cn(C)nc21` (stereo not given): the Percent Effect in experiment [1] is 1.54%; in experiment [2], -2.6%; in [3] it was 1.75%; in experiment [4] it was 4.23%; in the experiment on Trypanosoma cruzi it was -2.27%; in experiment [5], -8.39%. For the same molecule, the Percent Effect in experiment [6] was 1.39%; in the experiment filed under Homo sapiens it was 9.62%; in experiment [7], -5.29%; in experiment [8], -1.28%; in experiment [9], -6.88%.
As to `Cc1occc1C(=O)N1CCC2(CC1)CC(c1cccnc1)C(=O)N2C` (stereo not given), the Percent Effect is -1.69% in experiment [1]; 10.7% in experiment [2]; -2.33% in [3]; 5.45% in experiment [4]; -1.74% in the experiment with Trypanosoma cruzi; -19.9% in experiment [5]. Moreover, the Percent Effect in experiment [6] was 5.64%; in the experiment filed under Homo sapiens it was -9.07%; in experiment [7], 2.08%; in experiment [8] it was 12.5%; in experiment [9], -5.44%.
As to `Cc1ccc(CNC(=O)NCCCn2nc3ccccn3c2=O)s1`, the Percent Effect is -7.23% in experiment [1]; 16.2% in experiment [2]; -11% in experiment [3]; 15.3% in [4]; 6.89% with Trypanosoma cruzi; -18.8% in experiment [5]. For the same molecule, the Percent Effect is 5.95% in [6]; 7.36% in the experiment listed under Homo sapiens; 6.4% in experiment [7]; -70.4% in [8]; -16.6% in [9].
Turning to `CCCOc1cccc(CNC(=O)CN2CCN(C)CC2C)c1` (stereo not given), the Percent Effect in experiment [1] is -1.3%; in experiment [2], 13.5%; in experiment [3] it was -7.22%; in experiment [4], 15%; in the experiment with Trypanosoma cruzi, 1.02%; in experiment [5] it was -6.47%. The Percent Effect is 1.98% in [6]; 14.1% in the experiment filed under Homo sapiens; 3.96% in experiment [7]; 15.8% in experiment [8]; -9.26% in [9].
In the case of `CCOCC(O)CN1CCN(C(=O)c2ccccc2Cl)CC1` (stereo not given), the Percent Effect in experiment [1] was -5.28%; in [2] it was 5.26%; in experiment [3] it was 5.55%; in experiment [4], 2.24%; in the experiment on Trypanosoma cruzi, 0%; in [5] it was 2.3%. Further, the Percent Effect in experiment [6] is -3.17%; in the experiment filed under Homo sapiens, -0.893%; in experiment [7] it was 1.47%; in experiment [8], 7.32%; in [9], 4.97%.
Regarding `CC(=O)N1CCOCC2(CCN(Cc3ccc(C)s3)CC2)C1`, the Percent Effect in experiment [1] was -3.46%; in experiment [2], 10.7%; in experiment [3], -5.5%; in [4], -0.245%; in the experiment on Trypanosoma cruzi, 6.37%; in experiment [5], -51.8%. Besides, the Percent Effect in experiment [6] is 2.91%; in the experiment listed under Homo sapiens, -1.39%; in experiment [7], 4.17%; in [8] it was 5%; in [9] it was -7.22%.
As to `CNCC(=O)N1CCCC(c2cccc(Nc3nc(C)cc(C)n3)n2)C1` (stereo not given), the Percent Effect was -3.22% in experiment [1]; 28.4% in experiment [2]; 6.16% in [3]; -10.1% in [4]; 3.56% in the experiment on Trypanosoma cruzi; -5.34% in experiment [5]. Moreover, the Percent Effect was 14.3% in [6]; 22% in the experiment filed under Homo sapiens; 3.23% in [7]; 11.7% in experiment [8]; -21.5% in [9].
`CCc1nc(CN2CCCN(C(=O)C(C)n3cncn3)CC2)cs1` (stereo not given): the Percent Effect in experiment [1] was -4.01%; in experiment [2] it was 2.6%; in [3], -3.41%; in experiment [4], 4.94%; in the experiment with Trypanosoma cruzi it was -6.93%; in experiment [5] it was 6.05%. In addition, the Percent Effect in experiment [6] was 4.05%; in the experiment listed under Homo sapiens it was 19.8%; in [7] it was 4.85%; in experiment [8] it was 2.44%; in [9], -3.41%.
With `COc1ccccc1N1CCC(CNCc2cccc(OC)c2OC)C1` (stereo not given), the Percent Effect in experiment [1] was -3.66%; in experiment [2], 10.8%; in experiment [3], -14.2%; in experiment [4], 3.03%; with Trypanosoma cruzi it was 6.51%; in [5] it was -13.6%. Also, the Percent Effect in experiment [6] is 7.75%; in the experiment filed under Homo sapiens it was 18.9%; in [7], 13.3%; in experiment [8], 23.5%; in [9], -8.44%.
